Compound activity as filed in PubChem.
Pf growth 48h = P. falciparum growth inhibition at 48 hours (one generation) | P. falciparum luciferase growth in erythrocytes, 48 h | Potency, µM (top dose mostly 28.7 µM), for inactives: at the top dose activity change, negative = inhibition, usual class: inhibitors | 310,000 compounds, 5.9% hits; also: potency is read from the fitted curve at half-maximal effect; % is scaled to controls: 0 for no effect and ±100 for the full control effect
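Compounds are pin-transferred into medium, infected erythrocytes (2% hematocrit, 0.1% parasitemia final) are added, and plates sit one parasite generation at 37 C in 5% CO2. Detection reagent is then added and luminescence measured.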
SARS PLpro yeast = inhibitors of SARS-CoV papain-like protease in yeast | Potency, µM (series often up to 32.9 µM), for the others: at the top dose activity, positive = growth rescue, actives largely listed as activators | S. cerevisiae expressing SARS-CoV PLpro, growth rescue | 330,000 compounds, 0.19% hits | AID 485353; calls by dose curve; also: potency is read from the fitted curve at half-maximal effect; 0% is about no effect; nearly all actives have a fitted effect of over 55% in size
HCMV inh = blocks human cytomegalovirus replication; HFF cells, HCMV-luciferase reporter, 72 h; hits give low values; activity change, negative = inhibition, % at 57.5 µM; 410,000 compounds, 4.5% hits; in the data active = activity change below about -60%; inconclusive = no clear call, values can overlap the other calls; inactive = above about -39%; also: % is scaled to controls: 0 for no effect and ±100 for the full control effect
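Two-dose cell screen: HFF monolayers treated with compounds and infected with luciferase-expressing HCMV at 1 PFU/cell, 72 h at 37C, then lysed for luciferase measurement.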
Sm TGR block = blocks Schistosoma mansoni thioredoxin glutathione reductase; Q962Y6; purified TGR, DTNB reduction, TNB absorbance 405 nm; Potency, µM (doses to about 114 µM), for the others: at the highest dose activity change, negative = inhibition, actives largely listed as inhibitors; 360,000 compounds, 3% hits; AID 485364; also: potency is read from the fitted curve at half-maximal effect; % is scaled to controls: 0 for no effect and ±100 for the full control effect; nearly all actives have a fitted effect of over 60% in size
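Kinetic colorimetric format: TGR-catalysed, NADPH-driven DTNB reduction monitored via TNB absorbance. Enzyme dispensed at 20 nM; compound exposure 15 min at room temperature before reaction start.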
HCV inhibitor = blocks hepatitis C virus. Huh7.5.1 HCVcc-Cre infection, luciferase reporter, 44 h. 340,000 compounds, 3.4% hits. Potency, µM (series often up to 41.8 µM), without a hit: at the top dose activity change, negative = inhibition, usual class: inhibitors; also: potency is read from the fitted curve at half-maximal effect; % is scaled to controls: 0 for no effect and ±100 for the full control effect
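Cells seeded at 1,000/well and cultured 4 h, then compounds added followed by HCVcc-Cre virus (~0.5 moi). After 44 h further culture, luciferase substrate was added, plates held 15 min at room temperature, and luminescence read for 15 sec.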
Pf growth 96h = P. falciparum growth inhibition at 96 hours. 320,000 compounds, 6.9% hits. P. falciparum luciferase reporter growth, 96 h. Potency, µM (titrated, usually from 28.7 µM), for the others: top-dose activity change, negative = inhibition, usual class: inhibitors; also: potency is read from the fitted curve at half-maximal effect; % is scaled to controls: 0 for no effect and ±100 for the full control effect
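Readout is luminescence from an integrated firefly luciferase in P. falciparum. Red cells, 2% hematocrit and 0.05% parasitemia final, were cultured with compound through two parasite generations (96 hours) at 37 C, 5% CO2.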
* marks the source's active call; other numbers are inactive results; ? = inconclusive; . = no result shown. An excerpt weighted towards active compounds, which were near 15% of everything screened. Unless noted, calls follow the shape of the dose curve; as a rule, active = well fitted curve in the direction sought with a large enough effect; inconclusive = small, poorly fitted or top-dose-only effect, or another doubt; inactive = no such curve, though single readings can be large; an effect the other way counts as inactive or inconclusive.

SMILES | Pf growth 48h | SARS PLpro yeast | HCMV inh | Sm TGR block | HCV inhibitor | Pf growth 96h
CCN(C)C1CN(Cc2cn(Cc3cc(C)cc(C)c3)nn2)S(=O)(=O)C1 (stereo not given) | . | . | 19 | . | . | .
CC1(C)CC(=O)C2=C(C1)Oc1ncn(CCCn3ccnc3)c(=N)c1C2c1ccccc1 (stereo not given) | ? | -12% | 7 | 0% | ? | ?
COC(=O)c1ccc(COc2ccccc2/C=C/C(=O)c2ccc(OCC(=O)O)cc2)cc1 | ? | 11% | -38 | -16% | -7% | 1.5µM*
Cc1ccc(C)c(C(=O)CCC(=O)Nc2ccc(N3CCN(C)CC3)cc2C)c1 | . | -3% | 99 | . | ? | .
Cc1cc(-n2c(C)cc(C(=O)CN3C(=O)NC4(CCCCC4)C3=O)c2C)no1 | 13µM* | -8% | 58 | 8% | -29% | 19%
COC(=O)C(C(C)=O)C1=C/C(=N\S(=O)(=O)c2ccc(C)cc2)c2ccccc2C1=O (stereo not given) | . | 2% | . | 28µM* | ? | ?
CCOC(=O)C1=C(Cc2ccc(F)cc2)C(=O)c2ccccc2C1=O | . | -34% | 18 | ? | 7.9µM* | 8.3µM*
c1ccc(Cn2c3ccccc3c3nnc(SCCN4CCCCC4)nc32)cc1 | 9.3µM* | 0% | -60* | -2% | -21% | ?
CCOC(=O)COc1ccccc1/C=N/O | -3% | 0% | 13 | -3% | -6% | 0%
O=C(Nc1ccccc1N1CCCC1)C1CCN(C(=O)c2ccc(Cl)cc2)CC1 | ? | 3% | -16 | -3% | ? | ?
CCOc1ccc(N(C(=O)c2snc(C(N)=O)c2N)C(C(=O)NCC2CCCO2)c2ccc(C)o2)cc1 (stereo not given) | ? | -6% | 4 | -20% | 4% | ?
CCC(C)(O)c1[nH]c2ccc(C(=O)OC)cc2c1C (stereo not given) | 97% | 1% | -25 | -26% | -7% | 134%
CSc1oc(-c2ccco2)nc1S(=O)(=O)c1ccc(C)cc1 | ? | 0% | -1 | ? | 0% | ?
Cc1nn(C)c(Oc2ccccc2)c1CCNC(=O)CC(C)C | 27% | 1% | -2 | . | -11% | -17%
COc1cccc(-c2nc(CS(=O)(=O)CC(=O)NCCc3ccc(C)cc3)c(C)o2)c1 | ? | -1% | 12 | -10% | -12% | 0%
C/C(=N/Nc1ccnc2cc(Cl)ccc12)c1ccc(O)cc1 | 0.33µM* | 4% | ? | -8% | ? | 0.29µM*
Cc1noc2ncnc(N3CCCC3)c12 | 3% | 0% | -11 | 1% | -14% | -9%
COc1ccc(S(=O)(=O)NCCc2c(C)nn(C)c2Oc2ccccc2)cc1 | ? | -2% | -19 | -10% | ? | ?
COc1cc(OC)c(NC2c3ccccc3C(=O)N2c2cc(C)ccn2)cc1Cl (stereo not given) | -12% | 9% | 27 | 5% | 3% | 12µM*
Cn1c(COc2ccccc2)nnc1SCC(=O)Nc1ccc(S(N)(=O)=O)cc1 | . | 9% | 30 | 6% | 8% | ?
Fc1ccc(CNc2ncnc3cc(Cl)ccc23)cc1 | ? | -6% | ? | -5% | 10µM* | ?
CC(NC(=O)CCn1nc(-c2ccc(Cl)cc2)ccc1=O)c1ccccc1 (stereo not given) | -10% | -4% | -27 | -6% | 6% | ?
O=C(CCN1CCOCC1)c1ccc(N2CCCCC2)cc1 | -1% | 2% | -13 | 14µM* | ? | 22%
CN1CCN(c2ccccc2NC(=O)c2ccc(-c3ccc(Cl)cc3Cl)o2)CC1 | . | -9% | -39 | 10% | 10µM* | 4.1µM*
CCCCn1nnnc1C(c1cc2ccccc2o1)N1CCN(c2ccncc2)CC1 (stereo not given) | . | . | -25 | . | . | .
SMILES | Pf growth 48h | SARS PLpro yeast | HCMV inh | Sm TGR block | HCV inhibitor | Pf growth 96h
O=C(c1cc2n(n1)C(C(F)(F)F)CC(c1ccco1)N2)N1CCc2ccccc2C1 (stereo not given) | ? | -14% | 33 | ? | -14% | .
O=C(O)CCNC(=O)/C(=C\c1ccco1)NC(=O)c1ccco1 | 3% | . | -1 | ? | 7% | 11%
O=C(CSc1nc2ccsc2c(=O)n1CC1CCC(C(=O)O)CC1)NCCc1ccc(Cl)cc1 (stereo not given) | ? | -2% | -24 | -24% | 9% | 7.4µM*
O=C(CNc1ccc2ccccc2c1)N/N=C/c1ccc(OC(=O)/C=C/c2ccco2)cc1 | 8.3µM* | 4% | -18 | -9% | 5% | 31%
CCCCCC(O)C=CC1C(O)CC(O)C1CC=CCCCC(=O)O (stereo not given) | . | . | 9 | . | . | .
Oc1ccc(Br)cc1/C=N/n1cnc2ccccc21 | 3.3µM* | -12% | 74 | 4% | -29% | 2.3µM*
Cc1cc(NC(=S)NC(=O)C2CC2)ccc1Br | 7% | -58% | 76 | ? | -16% | -9%
Cc1ccc(C(=O)O/N=C(\N)c2ccccn2)cc1 | ? | -24% | -69* | 1% | 13% | -11%
O=C(CSc1ccsc1[N+](=O)[O-])Nc1cc(F)ccc1F | -29% | -2% | -3 | 35µM* | -8% | 31%
O=C(CNc1cccc2ccccc12)N/N=C/c1ccc[nH]1 | 9% | 0% | -68* | 3% | 1µM* | -3%
Cc1nnnn1/C(=C\c1ccccc1)C(=O)OCC(=O)Nc1cccc(S(=O)(=O)N(C)C)c1 | 15% | 1% | -61* | ? | 10µM* | 8%
Clc1ccc(-c2nc3c4ccccc4ccn3c2Cc2ccccc2)cc1 | . | . | 44 | . | . | .
O=C(C1=C[C@H](c2csc3ccccc23)C[C@H](OCc2ccc(CO)cc2)O1)N1CCN(Cc2ccccc2)CC1 | ? | -4% | ? | 14µM* | ? | 9.3µM*
CCCCN(C(=O)CC1CCCC1)c1c(N)n(CC(C)C)c(=O)[nH]c1=O | 9% | -1% | 4 | -2% | 12% | 60%
O=C(CSc1nc2ccsc2c(=O)n1Cc1ccccc1Cl)NCc1ccc(F)cc1 | . | . | -13 | -4% | . | .
Cc1ccc(OCCSc2nc3ccccc3n2CC(=O)O)cc1C | 8% | 3% | -9 | -1% | 12% | 12µM*
CCCCNC(=O)CC1NCCNC1=O (stereo not given) | 7% | 0% | ? | 5% | 0% | 32%
O=P(O)(c1ccccc1)c1ccccc1O | 2% | 4% | -21 | 15% | 7% | 12µM*
COc1cc(SC)ccc1C(=O)Nc1ccc(Br)cn1 | -45% | -1% | -83* | 2% | ? | 290%
O=[N+]([O-])c1cc(-c2nc(-c3ccccc3)no2)ccc1N1CCCC1 | . | . | -80* | -6% | . | .
Cn1c(SCC(=O)c2ccc(-c3ccccc3)cc2)nnc1-c1ccco1 | -12% | -11% | -5 | 6.3µM* | -13% | -8%
Cc1cccc(CN2CCN(C3CN(Cc4ccc([N+](=O)[O-])cc4)S(=O)(=O)C3)CC2)c1 (stereo not given) | . | . | 6 | . | . | .
